Luciferase inh = firefly luciferase inhibition; P08659; 72,000 tested, 2.2% active; purified firefly luciferase, luminescence, 8 min; Potency, µM (series often up to 57.1 µM), for the others: at the top dose activity change, negative = inhibition, usual class: inhibitors; note: % is set by controls: 0 for no effect and ±100 for the full control effect; nearly all actives have a fitted effect of over 40% in size
Target sequence (P08659 whole entry, looked up): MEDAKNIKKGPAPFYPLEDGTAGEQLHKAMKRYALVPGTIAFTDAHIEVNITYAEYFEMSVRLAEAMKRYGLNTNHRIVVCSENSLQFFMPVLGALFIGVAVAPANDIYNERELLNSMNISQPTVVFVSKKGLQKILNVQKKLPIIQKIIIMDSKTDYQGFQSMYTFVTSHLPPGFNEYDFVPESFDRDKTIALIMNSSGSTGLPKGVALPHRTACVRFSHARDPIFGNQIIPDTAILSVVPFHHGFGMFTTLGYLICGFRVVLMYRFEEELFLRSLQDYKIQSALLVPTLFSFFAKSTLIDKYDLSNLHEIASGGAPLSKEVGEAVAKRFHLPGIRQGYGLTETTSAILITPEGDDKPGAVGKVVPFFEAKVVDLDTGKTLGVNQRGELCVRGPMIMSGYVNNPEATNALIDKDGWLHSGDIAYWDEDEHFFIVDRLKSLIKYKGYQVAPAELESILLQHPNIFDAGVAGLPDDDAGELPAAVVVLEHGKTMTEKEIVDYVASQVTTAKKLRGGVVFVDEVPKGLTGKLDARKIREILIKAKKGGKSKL
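Here, luciferase activity is measured as luminescence following an 8 min room-temperature reaction at 10 uM ATP, pH 7.2. Every library sample is titrated.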
HEK293 cAMP ctrl = parental HEK293 cAMP activation (counter-screen) | parental HEK293 CNG cAMP sensor, membrane potential fluorescence | 73,000 tested, 2.5% active | AID 938 | Potency, µM (doses to about 57.1 µM), without a hit: top-dose activation, usual class: activators; note: % of control where 0% means no effect; nearly all actives have a fitted effect of over 55% in size
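Counterscreen for endogenous-receptor signalling: CNG-channel HEK 293 cells report cAMP rise by membrane depolarization. After 60 min dye equilibration with 100 uM RO 20-1724, compounds incubated 30 min before bottom-read fluorescence at 590 nm.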
TSHR agonist = agonists of human thyroid stimulating hormone receptor; HEK293-CNG-TSHR cells (CNG channel as cAMP sensor), membrane potential dye, cAMP; Potency, µM (doses to about 57.1 µM), for the others: at the top dose activation, usual class: activators; 73,000 tested, 0.48% active; active = well fitted activation curve with a large enough effect in the main read-out, with a control signal flat, not every such curve was filed as active; inconclusive = small, poorly fitted or top-dose-only effect, or a change in a side signal; inactive = no such curve, though single readings can be large or run the other way; % of control where 0% means no effect;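 note: the control signal comes from parental cells without the receptor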
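cAMP rise detected as CNG-channel membrane depolarization by fluorescent dye (emission 590 nm), 30 min after compound, following 60 min dye loading containing 100 uM RO 20-1724 at room temperature. Cells: TSHR/CNG HEK 293, with parental CNG HEK 293 as control.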
Tau filament bind = binds recombinant human tau filaments. P10636. recombinant tau filaments, thioflavin S fluorescence, 15 h; filaments grown with octadecylsulfate alongside compound. Potency, µM (doses to about 57.1 µM), for the others: at the highest dose activity change, negative = inhibition. 71,000 tested, 2% active;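 note: % is set by controls: 0 for no effect and ±100 for the full control effect; actives lower thioflavin S fluorescence by blocking filaments or displacing dye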
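Recombinant tau protein (human, 1 uM final) plus 30 uM ODS in HEPES pH 7.4 with NaCl, DTT and thioflavine S. Compound present from the start; fluorescence at 510 nm after 15 h, 37 C.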
PK Bst = modulators of Bacillus stearothermophilus pyruvate kinase; purified pyruvate kinase, luminescence ATP production; ribose 5-phosphate activator present at AC10; 51,000 tested, 1.2% active; AID 361; Potency, µM; in the data active = potency below about 11 µM; inconclusive = mostly about 12 µM to 25 µM;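 the screen sought inhibitors and activators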;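 note: scaled between full activation by ribose 5 phosphate and full inhibition by luteolin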
ALOX15 inhib = 15-hLO (ALOX15) enzyme inhibition. purified 15hLO-1, xylenol orange hydroperoxide absorbance. Potency, µM (titrated, usually from 57.1 µM), for inactives: at the top dose activity change, negative = inhibition, usual class: inhibitors. 74,000 tested, 1.4% active; note: % is set by controls: 0 for no effect and ±100 for the full control effect; nearly all actives have a fitted effect of over 55% in size
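Purified human 15hLO-1 (40 nM) in 25 mM Hepes pH 7.5, 0.01% Triton X-100, preincubated 15 min RT with compound, then 50 uM arachidonic acid for 6 min. Hydroperoxide read by ferrous/xylenol orange, 30 min; 573/405 nm absorbance ratio gave progress.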
Active calls of the source: *; i = inactive; ? = inconclusive; . = no result shown; ! = not active in a repeat; [ ] = another dose, or the depositor's remark. Most compounds without a hit are left out; they make up all but 7.8% or so of the library. Unless noted, calls come from the whole dose curve; as a rule, active = well fitted curve in the direction sought with a large enough effect; inconclusive = small, poorly fitted or top-dose-only effect, or another doubt; inactive = no such curve, though single readings can be large; an effect the other way counts as inactive or inconclusive. Potency is the fitted concentration of half-maximal effect.

SMILES | Luciferase inh | HEK293 cAMP ctrl | TSHR agonist | Tau filament bind | PK Bst | ALOX15 inhib
CCc1cc(C(=O)Cc2nc3ccccc3[nH]2)c(O)cc1O | 10µM* | ? | ? | -1% | >57 | 3%
N=C1C=CC=C2C1=NC1(CCCCC1)N2O | -7% | -14% | -16% | 16µM* | . | -13%
CCOCC(=O)Nc1c(C(=O)Nc2ccccc2OC)oc2ccccc12 | -3% | 25µM* | ? | 6% | >57 | 16%
OC1CC2CC[C@H](C1)N2CCCN1c2ccccc2Sc2ccc(Cl)cc21 (stereo partly drawn) | 0%[11.4 µM] | 5%[11.4 µM] | 9%[11.4 µM] | -17%[11.4 µM] | . | -1%[11.4 µM]
Cc1cc(O)c(C(C)C)cc1CN1CCCCC1 | 1%[11.4 µM] | 5%[11.4 µM] | 2%[11.4 µM] | 10%[11.4 µM] | . | -2%[11.4 µM]
Cc1cc(C)c2[nH]c(=O)c(CN(Cc3ccco3)C(=O)C3CCCO3)cc2c1 (stereo not drawn) | -12% | 28% | 17% | 3% | . | -27%
CCc1cc2cc(C(=O)Nc3ccccc3F)sc2s1 | 5µM* | ? | ? | 152% | >57 | -14%
O=C(CCC1N=C2c3ccccc3N=C(SCc3ccc(Cl)cc3)N2C1=O)NCc1ccco1 (stereo not drawn) | 0% | 20µM* | ? | -11% | >11 | -7%
CCCN(CCC)c1ncnc2c1cnn2-c1ccc(OC)cc1 | 16µM* | 18% | 10% | 14% | ? | -3%
COc1ccc(C(=O)Cn2nnc(-c3ccccc3-n3cnnn3)n2)cc1 | -2% | ? | ? | 2% | 4.2* | 0%
CCOc1ccc(C(=O)NCc2cccs2)cc1 | -11% | 1% | 6% | -6% | >57 | 3%
CN(C)c1ncc2nc(-c3ccc(F)cc3)c(=O)n(C)c2n1 | -2%[11.4 µM] | 9% | 11% | 3% | . | 0%
CC(=O)O[C@H]1C(=O)[C@@]2(C)[C@H]([C@H](OC(=O)c3ccccc3)[C@]3(O)C[C@H](OC(=O)[C@H](O)[C@@H](NC(=O)c4ccccc4)c4ccccc4)C(C)=C1C3(C)C)[C@]1(OC(C)=O)CO[C@@H]1C[C@@H]2O | 16µM* | 6% | 25% | -24% | . | -2%
N#CC1=C(N)S[C@H](C(=O)C23CC4CC(CC(C4)C2)C3)[C@H]1c1ccncc1 | -6% | 16% | 1.3µM* | -9% | >57 | 13µM*
CC(C)=CCc1c(O)cc(O)c2c1O[C@H](c1ccccc1)CC2=O | 3%[11.4 µM] | 26% | 13% | 40µM* | . | 2%[25.6 µM]
CC1(C)CC(=O)C2=C(C1)Oc1ncn(CCO)c(=N)c1C2c1ccccc1 (stereo not drawn) | 1% | ? | ? | 14% | >57 | 8%
COc1ccc2c(c1)N(CC[C@H]1CCCCN1C)c1ccccc1S2 | 2%[11.4 µM] | -9%[11.4 µM] | -4%[11.4 µM] | 2.5µM* | . | 7%[11.4 µM]
Cc1cc(C(=O)Nc2sc3c(c2C#N)CCC(C)C3)no1 (stereo not drawn) | -2% | 0% | 10% | 7% | >57 | 8%
COc1ccc(N=[N+]([O-])c2ccc(OC)cc2)cc1 | . | -32% | ? | 0% | . | 2%
CCCCCCCCCCCCC/C=C\[C@@H](O)[C@@H](N)CO | 1% | 5% | 9% | 32µM* | . | 40%
O=C1c2cccnc2-c2ncccc21 | 2% | 3% | 1% | -6% | >57 | 4%
COc1ccccc1C1C=C(c2ccc(C)cc2)Nc2nnnn21 (stereo not drawn) | 1% | 25µM* | ? | 91% | . | -19%
COc1ccc(N2CSC3=C(C#N)C(c4cccs4)CC(=O)N3C2)cc1 (stereo not drawn) | -20% | 15% | 6% | ? | >57 | ?
O=C(Nc1ccc2c(c1)OCO2)C1COc2ccccc2O1 (stereo not drawn) | -21% | 0% | 11% | 13µM* | . | -4%
CN=c1scc(C)n1/N=C/c1ccc2c(c1)OCO2 | 4µM* | -18% | -13% | ? | 3.2* | 7%
SMILES | Luciferase inh | HEK293 cAMP ctrl | TSHR agonist | Tau filament bind | PK Bst | ALOX15 inhib
N#CC1=C(N)N(c2ccccc2C#N)C2=C(C(=O)CCC2)C1c1ccsc1 (stereo not drawn) | -1% | 3% | 3%[11.4 µM] | ? | >57 | -13%
O=S(=O)(c1ccccc1)c1nc(-c2ccco2)oc1NCc1ccco1 | -5% | 16% | 18% | 1% | >57 | -24%
Cn1nc(C(=O)Nc2sccc2C(N)=O)ccc1=O | -4% | 5% | -7% | 25µM* | . | 1%
COc1ccc(CCNc2oc(COc3ccccc3F)nc2C#N)cc1 | -1% | 20µM* | ? | 112% | >57 | -21%
COc1cccc(C(=O)Nc2ccc(-c3nnc(-c4ccco4)o3)cc2)c1 | -2%[25.5 µM] | . | . | . | >26 | .
O=C(CSc1nnc(-c2cccs2)o1)c1cccs1 | -15% | 10% | 1% | 8% | >57 | -7%
Cc1cc(NC(=O)CN2CCN(c3ccccc3F)CC2)nc2c1c(=O)oc1ccccc12 | 1% | 2% | 12% | 12% | . | ?
CC(C)=CCc1c(O)cc2occ(-c3ccc4c(c3)OCO4)c(=O)c2c1O | . | . | . | . | . | -16%

High-throughput results (PubChem)
